Compound activity deposited in PubChem by National Center for Advancing Translational Sciences (NCATS).
A selection: hits, their analogues and other compounds. The true share with any hit is near 12%.
Lassa entry inh: inhibitors of Lassa virus binding or cell entry. Lassa virus pseudotype entry inhibition, cell reporter. Potency, µM (top dose mostly 37.9 µM), inactives show at the top dose activity change, negative = inhibition, hits mostly inhibitors. 1.2% of 300,000 active. AID 540256; calls by dose curve; tested in HEK293 cells; also: potency is read from the fitted curve at half-maximal effect; % is scaled to controls: 0 for no effect and ±100 for the full control effect; nearly all actives have a fitted effect of over 50% in size
Shiga toxin inh: inhibitors of Shiga toxin in Vero cells | AID 2315 | inhibition, % at 38.7 µM | 9.2% of 290,000 active | Vero cells, Shiga toxin protein synthesis inhibition reporter; in the data active = inhibition mostly above about 28%, no sharp cut-off; inactive = mostly below about 43%; also: 0% is about no effect
Marburg entry inh: blocks Marburg virus binding to or entry into cells | Marburg virus pseudotyped entry inhibition, cell reporter | Potency, µM (doses to about 37.8 µM), inactives show at the highest dose activity change, negative = inhibition, hits mostly inhibitors | 1.8% of 300,000 active | AID 540276; calls by dose curve; tested in HEK293 cells; also: potency is read from the fitted curve at half-maximal effect; % is scaled to controls: 0 for no effect and ±100 for the full control effect
CHX counter: counter-screen hit for Shiga toxin inhibitors, cycloheximide | 12% of 300,000 active | cell reporter, cycloheximide protein synthesis inhibition counterscreen | max response, %; in the data active = max response mostly above about 13%, no sharp cut-off; inactive = mostly below about 14%; also: read at 38.3 µM for the half of the compounds with a filed dose; 0% is about no effect
Active calls of the source: *; [ ] = remark or other dose.

What do the screens show for `COc1ccc(CCNC(=S)NC(=O)c2ccccc2)cc1C`?
Lassa entry inh: inconclusive; Shiga toxin inh: 16.8; Marburg entry inh: inconclusive; CHX counter: 8.4*

What do the screens show for `O=C(Nc1ccc(Oc2ccccc2)cc1)C1CCN(c2c3c(nc4ncnn24)CCC3)CC1`?
Lassa entry inh: 20.6µM*; Shiga toxin inh: -10.8; Marburg entry inh: inconclusive; CHX counter: -3.7

How did COc1ccc2c(=O)c(-c3nc(C)cs3)coc2c1 do in these assays?
Lassa entry inh: inconclusive; Shiga toxin inh: 78.8*; Marburg entry inh: -24.8%[46.1 µM]; CHX counter: 45.2*

How did O=C(Nc1ccccc1F)Nc1ccccc1F do in these assays?
Shiga toxin inh: 72.6*; CHX counter: 34.6*

What do the screens show for `N#Cc1c(NC(=O)CSc2ncc(-c3ccccc3)n2CC2CCCO2)sc2c1CCCC2` (stereo not given)?
Lassa entry inh: 7.3µM*; Shiga toxin inh: -18.7; Marburg entry inh: 5.17µM*; CHX counter: -1.5

Results for CC(Cc1ccccc1)NC(=O)C(c1ccc(N)cc1)c1ccc(N)cc1 (stereo not given) ?
Shiga toxin inh: -1.5; CHX counter: -2.6

What do the screens show for `CCc1cc(C(=O)O)c(NC(=O)/C=C/c2ccc(OC)c(OC)c2)s1`?
Shiga toxin inh: -8.5; CHX counter: -2.6

What do the screens show for `CCOc1ccc(NC(=O)CSc2nccn2C)cc1`?
Lassa entry inh: inconclusive; Shiga toxin inh: 48.2*; Marburg entry inh: inconclusive; CHX counter: 41.8*

How did COc1ccc(NS(=O)(=O)c2cccc(C(=O)NNC(=O)c3cccn3C)c2)cc1 do in these assays?
Shiga toxin inh: 6.1; CHX counter: -1.8

What do the screens show for `Cn1cccc1CNC(=O)Nc1ccc(Cl)cc1`?
Lassa entry inh: -25.4%; Shiga toxin inh: 59.1*; Marburg entry inh: -7.9%; CHX counter: 49.1*

How did CC(=O)Oc1ccc(/C=C2/Oc3ccccc3C2=O)cc1 do in these assays?
Lassa entry inh: inconclusive; Shiga toxin inh: 49.3*; Marburg entry inh: 19.9%; CHX counter: 32.4*

Results for CO/N=C/C(NC(=O)c1ccc(C(F)(F)F)cc1)C(=O)OC (stereo not given) ?
Lassa entry inh: inconclusive; Shiga toxin inh: 47.7; Marburg entry inh: -18.7%; CHX counter: 23.2*

Results for CCc1ccccc1NC(=O)c1cc(-c2ccc(F)cc2)on1 ?
Shiga toxin inh: 32.8; CHX counter: 20.6

Results for c1ccc2c(c1)CCN(c1nc3cc4c(cc3s1)OCCO4)C2 ?
Lassa entry inh: 4.61µM*; Shiga toxin inh: 15.5; Marburg entry inh: inconclusive; CHX counter: 33.8*

How did COc1ccc(CC(=O)Nc2nc(C)cs2)cc1OC do in these assays?
Lassa entry inh: -1.1%; Shiga toxin inh: -13.3; Marburg entry inh: inconclusive; CHX counter: -1.1

What do the screens show for `CC(c1ccco1)N(C(=O)c1ccccc1NS(=O)(=O)c1ccc(Cl)cc1)c1ccccn1` (stereo not given)?
Lassa entry inh: -19.9%; Shiga toxin inh: -7.7; Marburg entry inh: 0.5%; CHX counter: -2.9

Results for O=C1C[C@@H](c2ccccc2)[C@H](c2ccc(Br)cc2)O1 ?
Marburg entry inh: -17.0%[14.2 µM]

What do the screens show for `CN1CCc2nc(NC(=O)c3cccc(OC(F)F)c3)sc2C1`?
Lassa entry inh: 1.0%; Shiga toxin inh: 23.0; Marburg entry inh: 10.2%; CHX counter: 26.5*

How did Cc1ccccc1OCc1nc2ccccc2c(=O)n1/N=C/c1cccc([N+](=O)[O-])c1 do in these assays?
Lassa entry inh: 6.6%; Shiga toxin inh: active; Marburg entry inh: -1.4%; CHX counter: 23.0*

Results for COc1ccc(-c2cn(Cc3ccc([N+](=O)[O-])cc3)nn2)cc1 ?
Shiga toxin inh: 23.9*; CHX counter: 10.4

How did CN(C)S(=O)(=O)c1cccc(NC(=O)COC(=O)c2c[nH]c(=O)[nH]c2=O)c1 do in these assays?
Lassa entry inh: -15.6%; Shiga toxin inh: 11.1; Marburg entry inh: -3.4%[46.1 µM]; CHX counter: 1.6

What do the screens show for `COc1c(C)cc(C(=O)C2CCCN(C(=O)c3cc(C4CC4)[nH]n3)C2)cc1C` (stereo not given)?
Shiga toxin inh: -2.9; CHX counter: 4.9

How did CCOC(=O)c1cccc(Nc2nc(C)cc(C)n2)c1 do in these assays?
Lassa entry inh: inconclusive; Shiga toxin inh: 13.2; Marburg entry inh: 12.9%[46.1 µM]; CHX counter: 13.8*

How did CC(C)C(=O)N1CCN(c2ccccc2NC(=O)COc2ccccc2)CC1 do in these assays?
Lassa entry inh: inconclusive; Shiga toxin inh: -13.3; Marburg entry inh: -21.3%; CHX counter: -1.9

What do the screens show for `COc1ccc2nc3oc(C(=O)N4CCN(c5cc(C)ccc5C)CC4)cc3cc2c1`?
Lassa entry inh: inconclusive; Marburg entry inh: 18.2%[46.1 µM]

What do the screens show for `O=C(N/N=C(\c1ccccc1)c1cccnc1)c1cccc(F)c1`?
Lassa entry inh: inconclusive; Shiga toxin inh: 17.0; Marburg entry inh: inconclusive; CHX counter: 3.3

How did O=C(Nc1ccc(C2SCCS2)cc1)c1ccccc1 do in these assays?
Lassa entry inh: inconclusive; Shiga toxin inh: 135.8*; Marburg entry inh: inconclusive; CHX counter: 60.3*

What do the screens show for `Cc1ccc(Nc2n[nH]c(C)c2[N+](=O)[O-])cc1C`?
Lassa entry inh: inconclusive; Shiga toxin inh: 54.1; Marburg entry inh: -23.1%; CHX counter: 31.8*

How did Cc1ccc(C)c(NC(=O)c2ccccc2NC(=O)C2CCCO2)c1 (stereo not given) do in these assays?
Shiga toxin inh: 12.9; CHX counter: 1.6

How did Cc1nn(-c2ccc(N3CCOCC3)nn2)c(C)c1CCC(=O)NCc1ccc(Cl)cc1 do in these assays?
Lassa entry inh: -0.6%[46.1 µM]

How did O=C1CC(c2nc3ccccc3[nH]2)CN1c1ccccc1 (stereo not given) do in these assays?
Lassa entry inh: 0.0%; Shiga toxin inh: 7.4; Marburg entry inh: 20.9%; CHX counter: 7.6

How did O=[N+]([O-])c1cc2nc(O)c(O)nc2cc1[N+](=O)[O-] do in these assays?
Shiga toxin inh: -6.2; Marburg entry inh: inconclusive; CHX counter: 13.8

Results for O=C(Nc1cccc(-c2nc3ccccc3o2)c1)c1cccnc1 ?
Lassa entry inh: 18.2%[46.1 µM]; Shiga toxin inh: -3.5; Marburg entry inh: inconclusive; CHX counter: 19.5

How did Cc1ccc(C(=O)N/N=C/c2ccc(OC(=O)c3ccccc3Cl)cc2)cn1 do in these assays?
Lassa entry inh: inconclusive; Shiga toxin inh: 26.2; Marburg entry inh: 1.6%[46.1 µM]; CHX counter: 13.7*

How did Cc1cc(C(=O)NC2CCCCC2)c2cc(F)ccc2n1 do in these assays?
Shiga toxin inh: -9.9; CHX counter: -2.6

Results for Cc1cc(N=NC(=O)c2ccccc2)ccc1O ?
Shiga toxin inh: 19.8; CHX counter: 15.9

Results for O=c1[nH]c(=O)n(-c2ccccc2F)c(O)c1/C=C1\C=Nc2ccccc21 ?
Shiga toxin inh: 20.2; CHX counter: 6.6*

What do the screens show for `COc1ccc(CCNC(=O)c2cnc3ccc(C)cn3c2=O)cc1OC`?
Marburg entry inh: 2.0%[46.1 µM]

Results for N/C(=N\OC(=O)c1ccc(Cl)c(Cl)c1)c1cccnc1 ?
Lassa entry inh: inconclusive; Shiga toxin inh: 40.8; Marburg entry inh: inconclusive; CHX counter: 26.1*

Results for COc1ccccc1N=Nc1ccc(N)c(C)c1 ?
Lassa entry inh: inconclusive; Shiga toxin inh: 91.3; Marburg entry inh: 7.1%; CHX counter: 32.4*

How did COC(=O)CSc1nnc(CNC(=O)c2ccc(OC)c(OC)c2)n1C do in these assays?
Lassa entry inh: 1.3%; Shiga toxin inh: -1.4; Marburg entry inh: 15.6%[46.1 µM]; CHX counter: -5.8
